Experimental findings from PMC7862700, “An all-to-all approach to the identification of sequence-specific readers for epigenetic DNA modifications on cytosine” are described below.

Common to all, as to test: DAPPL (digital affinity profiling via proximity ligation, sequencing); 10 mM Tris-HCl pH 7.5, 50 mM NaCl, 1 mM DTT, 4% glycerol, room temperature, 30 min; GST-TFs on glutathione beads, 16-mer random dsDNA library, 0.1% formaldehyde crosslink after washing; high values mean tight binding
One assay concerns the target T1, FEV (Homo sapiens, UniProt Q99581 1-238).
T1 sequence: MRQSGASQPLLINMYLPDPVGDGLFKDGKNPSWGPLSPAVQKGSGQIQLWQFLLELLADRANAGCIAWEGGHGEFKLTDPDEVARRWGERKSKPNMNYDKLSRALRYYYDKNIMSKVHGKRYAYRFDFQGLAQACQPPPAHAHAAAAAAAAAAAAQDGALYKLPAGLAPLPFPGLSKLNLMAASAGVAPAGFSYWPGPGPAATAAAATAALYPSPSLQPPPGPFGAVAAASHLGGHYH
As to conditions: protein: recombinant; tags: N-terminal GST; dsDNA, one strand shown. Summed up:
(§1)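 Human transcription factors fused to GST were expressed in yeast, captured on glutathione beads, given DNA barcodes and pooled with a GST-only negative control. Pools were incubated with 200 nmole of a 16-mer random double-stranded DNA library in Tris/NaCl/DTT/glycerol buffer at room temperature for 30 min. They were then washed, crosslinked with 0.1% formaldehyde, proximity-ligated (BsaI/T4 ligase, 1 h, 37 °C), PCR-amplified and sequenced on an Illumina NextSeq500. Binding signal is each 6-mer's read frequency for a factor divided by its frequency for the GST control.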

Another assay concerns the target ETV5 (Homo sapiens, UniProt P41161 1-510). The note with it: protein: recombinant; tags: N-terminal GST; dsDNA, one strand shown. In short, it runs like this: as §1
A further assay has as its target HSF1 (Homo sapiens, UniProt Q00613 1-529). The note with it: protein: recombinant; tags: N-terminal GST; chain copies: 3; dsDNA, one strand shown. Summed up:
as §1

A further assay concerns the target T2, SPIC (Homo sapiens, UniProt Q8N5J4 1-248).
T2 sequence: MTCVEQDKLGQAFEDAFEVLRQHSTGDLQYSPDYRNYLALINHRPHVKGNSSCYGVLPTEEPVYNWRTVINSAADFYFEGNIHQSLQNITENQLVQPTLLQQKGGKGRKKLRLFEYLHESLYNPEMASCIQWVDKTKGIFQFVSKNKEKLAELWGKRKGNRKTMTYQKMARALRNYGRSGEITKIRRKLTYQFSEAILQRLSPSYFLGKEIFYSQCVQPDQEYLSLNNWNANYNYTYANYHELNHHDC
As to conditions: protein: recombinant; tags: N-terminal GST; dsDNA, one strand shown. In short, it runs like this:
as §1

A further assay concerns the target ELF4 (Homo sapiens, UniProt Q99607 1-663). As to conditions: protein: recombinant; tags: N-terminal GST; dsDNA, one strand shown. Summed up: as §1
The target of a further assay is T3, ELK4 (Homo sapiens, UniProt P28324-2 1-405).
T3 sequence: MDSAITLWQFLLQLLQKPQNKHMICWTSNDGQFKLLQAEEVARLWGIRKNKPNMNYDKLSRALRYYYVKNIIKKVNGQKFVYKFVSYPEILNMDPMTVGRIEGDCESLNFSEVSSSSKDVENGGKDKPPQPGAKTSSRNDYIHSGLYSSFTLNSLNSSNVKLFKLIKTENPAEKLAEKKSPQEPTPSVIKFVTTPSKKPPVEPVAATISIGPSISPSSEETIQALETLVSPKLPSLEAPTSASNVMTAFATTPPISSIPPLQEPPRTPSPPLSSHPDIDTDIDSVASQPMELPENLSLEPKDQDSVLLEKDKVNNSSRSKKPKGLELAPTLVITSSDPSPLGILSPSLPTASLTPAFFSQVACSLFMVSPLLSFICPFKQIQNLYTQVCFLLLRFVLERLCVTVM
As to conditions: protein: recombinant; tags: N-terminal GST; dsDNA, one strand shown. In short, it runs like this: as §1

Another assay concerns the target T4, ETV2 (Homo sapiens, UniProt O00321 1-342).
T4 sequence: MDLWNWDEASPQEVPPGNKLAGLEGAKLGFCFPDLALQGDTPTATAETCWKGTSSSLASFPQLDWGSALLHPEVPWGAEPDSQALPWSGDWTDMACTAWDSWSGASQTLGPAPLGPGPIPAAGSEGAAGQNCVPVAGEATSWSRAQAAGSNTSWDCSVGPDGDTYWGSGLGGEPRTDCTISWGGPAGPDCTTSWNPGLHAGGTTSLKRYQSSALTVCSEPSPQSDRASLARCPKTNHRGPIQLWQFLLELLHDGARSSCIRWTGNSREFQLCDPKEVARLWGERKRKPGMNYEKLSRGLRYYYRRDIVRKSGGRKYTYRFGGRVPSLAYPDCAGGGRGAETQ
As to conditions: protein: recombinant; tags: N-terminal GST; dsDNA, one strand shown. Summed up: as §1

The target in a further assay is T5, ELF3 (Homo sapiens, UniProt P78545 1-371).
T5 sequence: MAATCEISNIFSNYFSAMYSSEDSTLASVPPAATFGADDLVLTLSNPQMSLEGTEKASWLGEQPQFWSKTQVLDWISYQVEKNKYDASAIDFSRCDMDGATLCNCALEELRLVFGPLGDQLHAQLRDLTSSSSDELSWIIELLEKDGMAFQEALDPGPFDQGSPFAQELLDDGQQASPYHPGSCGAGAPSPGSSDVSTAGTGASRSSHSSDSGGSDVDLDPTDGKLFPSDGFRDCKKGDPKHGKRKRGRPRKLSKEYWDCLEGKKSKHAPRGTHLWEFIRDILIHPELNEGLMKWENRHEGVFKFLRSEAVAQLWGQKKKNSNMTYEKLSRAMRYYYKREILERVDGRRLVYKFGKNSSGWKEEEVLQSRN
As to conditions: protein: recombinant; tags: N-terminal GST; dsDNA, one strand shown. In short, it runs like this:
as §1

A further assay addresses CRX (Homo sapiens, UniProt O43186 1-299). The note with it: protein: recombinant; tags: N-terminal GST; dsDNA, one strand shown. Summed up: as §1
Another assay concerns the target ETV1 (Homo sapiens, UniProt P50549 1-477). The note with it: protein: recombinant; tags: N-terminal GST; dsDNA, one strand shown. Summed up: as §1
In a further assay the target is T6, ERF (Homo sapiens, UniProt P50548 1-548).
T6 sequence: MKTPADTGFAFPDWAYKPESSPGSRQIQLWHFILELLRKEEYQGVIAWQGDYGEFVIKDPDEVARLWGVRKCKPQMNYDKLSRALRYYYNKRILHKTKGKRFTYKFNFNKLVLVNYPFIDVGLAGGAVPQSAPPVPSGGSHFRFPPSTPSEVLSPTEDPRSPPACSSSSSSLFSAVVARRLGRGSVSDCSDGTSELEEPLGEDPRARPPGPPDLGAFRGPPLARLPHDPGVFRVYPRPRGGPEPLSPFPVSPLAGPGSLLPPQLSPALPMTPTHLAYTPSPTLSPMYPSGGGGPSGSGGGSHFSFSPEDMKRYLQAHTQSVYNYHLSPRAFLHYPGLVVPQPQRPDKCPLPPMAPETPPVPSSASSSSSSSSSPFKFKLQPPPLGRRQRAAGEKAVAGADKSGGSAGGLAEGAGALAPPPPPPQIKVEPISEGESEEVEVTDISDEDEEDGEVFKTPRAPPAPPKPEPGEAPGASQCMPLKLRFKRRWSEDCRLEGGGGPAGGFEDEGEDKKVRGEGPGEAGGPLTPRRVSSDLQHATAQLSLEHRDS
As to conditions: protein: recombinant; tags: N-terminal GST; dsDNA, one strand shown. In short, it runs like this:
as §1

The target of another assay is T7, ETV3L (Homo sapiens, UniProt Q6ZN32 1-361).
T7 sequence: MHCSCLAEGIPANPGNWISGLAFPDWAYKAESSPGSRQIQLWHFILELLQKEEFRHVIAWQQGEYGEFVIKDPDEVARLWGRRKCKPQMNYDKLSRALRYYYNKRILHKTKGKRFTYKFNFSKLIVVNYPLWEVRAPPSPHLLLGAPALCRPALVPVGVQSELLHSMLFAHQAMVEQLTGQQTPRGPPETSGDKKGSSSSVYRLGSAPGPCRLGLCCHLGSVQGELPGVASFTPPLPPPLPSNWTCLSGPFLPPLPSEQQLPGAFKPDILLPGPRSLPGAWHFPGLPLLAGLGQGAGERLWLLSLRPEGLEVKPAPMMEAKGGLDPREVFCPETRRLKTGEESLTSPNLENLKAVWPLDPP
As to conditions: protein: recombinant; tags: N-terminal GST; dsDNA, one strand shown. In short, it runs like this: as §1

A further assay addresses T8, ETS2 (Homo sapiens, UniProt P15036 1-469).
T8 sequence: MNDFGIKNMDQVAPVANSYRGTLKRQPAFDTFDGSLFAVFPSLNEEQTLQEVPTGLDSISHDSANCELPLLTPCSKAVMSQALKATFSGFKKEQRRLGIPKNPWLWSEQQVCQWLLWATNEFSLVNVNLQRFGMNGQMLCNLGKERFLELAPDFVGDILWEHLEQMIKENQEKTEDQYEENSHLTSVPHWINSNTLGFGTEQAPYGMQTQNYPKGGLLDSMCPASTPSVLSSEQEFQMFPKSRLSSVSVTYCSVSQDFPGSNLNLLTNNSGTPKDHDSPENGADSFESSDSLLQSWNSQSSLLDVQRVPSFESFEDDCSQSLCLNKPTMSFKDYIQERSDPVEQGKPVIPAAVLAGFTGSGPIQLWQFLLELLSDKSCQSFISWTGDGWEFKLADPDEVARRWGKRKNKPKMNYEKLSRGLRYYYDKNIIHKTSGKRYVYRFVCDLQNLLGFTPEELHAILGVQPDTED
As to conditions: protein: recombinant; tags: N-terminal GST; dsDNA, one strand shown. Summed up: as §1

The next assay has as its target T9, SPDEF (Homo sapiens, UniProt O95238 1-335).
T9 sequence: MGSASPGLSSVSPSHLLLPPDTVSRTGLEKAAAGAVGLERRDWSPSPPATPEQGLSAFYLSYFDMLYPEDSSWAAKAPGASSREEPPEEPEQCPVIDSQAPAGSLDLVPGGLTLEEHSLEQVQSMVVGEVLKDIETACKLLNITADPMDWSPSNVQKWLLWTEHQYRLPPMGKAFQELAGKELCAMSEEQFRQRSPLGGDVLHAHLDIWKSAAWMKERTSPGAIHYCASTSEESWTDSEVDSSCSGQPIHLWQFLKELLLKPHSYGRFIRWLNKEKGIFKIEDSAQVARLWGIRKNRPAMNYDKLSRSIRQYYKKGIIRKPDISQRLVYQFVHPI
The note with it: protein: recombinant; tags: N-terminal GST; dsDNA, one strand shown. Summed up: as §1

A further assay addresses T10, ETV7 (Homo sapiens, UniProt Q9Y603 1-341).
T10 sequence: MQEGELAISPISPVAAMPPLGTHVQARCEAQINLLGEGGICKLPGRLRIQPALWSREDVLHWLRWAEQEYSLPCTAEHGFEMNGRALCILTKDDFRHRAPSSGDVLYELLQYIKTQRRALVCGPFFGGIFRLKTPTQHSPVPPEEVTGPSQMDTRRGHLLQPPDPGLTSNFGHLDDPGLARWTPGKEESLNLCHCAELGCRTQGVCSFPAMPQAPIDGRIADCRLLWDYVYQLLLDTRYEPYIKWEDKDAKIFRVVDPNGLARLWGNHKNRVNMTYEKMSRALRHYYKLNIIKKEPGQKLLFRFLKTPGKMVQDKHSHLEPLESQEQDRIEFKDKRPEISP
As to conditions: protein: recombinant; tags: N-terminal GST; dsDNA, one strand shown. Summed up:
as §1

Another assay addresses T11, ELF5 (Homo sapiens, UniProt Q9UKW6-2 1-255).
T11 sequence: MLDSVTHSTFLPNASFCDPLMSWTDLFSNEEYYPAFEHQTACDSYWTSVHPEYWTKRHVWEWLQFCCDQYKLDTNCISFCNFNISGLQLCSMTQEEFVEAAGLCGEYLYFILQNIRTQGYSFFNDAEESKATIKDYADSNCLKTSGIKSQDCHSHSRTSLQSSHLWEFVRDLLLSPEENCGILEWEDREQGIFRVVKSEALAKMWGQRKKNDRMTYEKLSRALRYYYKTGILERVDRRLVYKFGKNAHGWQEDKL
As to conditions: protein: recombinant; tags: N-terminal GST; dsDNA, one strand shown. Summed up: as §1

The target of another assay is T12, ETV3 (Homo sapiens, UniProt P41162-2 1-143).
T12 sequence: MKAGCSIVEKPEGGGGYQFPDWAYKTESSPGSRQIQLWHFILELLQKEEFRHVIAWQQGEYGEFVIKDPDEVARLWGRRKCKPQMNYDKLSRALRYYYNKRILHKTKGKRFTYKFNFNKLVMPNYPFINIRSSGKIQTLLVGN
The note with it: protein: recombinant; tags: N-terminal GST; dsDNA, one strand shown. Summed up:
as §1

Another assay has as its target ETV6 (Homo sapiens, UniProt P41212 1-452). The note with it: protein: recombinant; tags: N-terminal GST; dsDNA, one strand shown. Summed up: as §1

Sequence of ETV6 (P41212 whole entry): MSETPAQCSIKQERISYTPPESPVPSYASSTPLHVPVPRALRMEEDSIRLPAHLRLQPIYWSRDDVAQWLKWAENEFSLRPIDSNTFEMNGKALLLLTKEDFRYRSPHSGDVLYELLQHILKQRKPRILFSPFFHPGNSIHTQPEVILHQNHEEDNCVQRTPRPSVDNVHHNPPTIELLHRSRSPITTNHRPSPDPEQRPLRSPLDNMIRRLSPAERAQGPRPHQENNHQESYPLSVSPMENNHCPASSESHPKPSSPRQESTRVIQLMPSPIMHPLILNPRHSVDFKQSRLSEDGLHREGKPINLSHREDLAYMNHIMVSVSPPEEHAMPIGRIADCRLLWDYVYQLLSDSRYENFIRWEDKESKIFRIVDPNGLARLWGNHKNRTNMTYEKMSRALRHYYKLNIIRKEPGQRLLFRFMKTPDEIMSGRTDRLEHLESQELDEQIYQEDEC
Sequence of ETV5 (P41161 whole entry): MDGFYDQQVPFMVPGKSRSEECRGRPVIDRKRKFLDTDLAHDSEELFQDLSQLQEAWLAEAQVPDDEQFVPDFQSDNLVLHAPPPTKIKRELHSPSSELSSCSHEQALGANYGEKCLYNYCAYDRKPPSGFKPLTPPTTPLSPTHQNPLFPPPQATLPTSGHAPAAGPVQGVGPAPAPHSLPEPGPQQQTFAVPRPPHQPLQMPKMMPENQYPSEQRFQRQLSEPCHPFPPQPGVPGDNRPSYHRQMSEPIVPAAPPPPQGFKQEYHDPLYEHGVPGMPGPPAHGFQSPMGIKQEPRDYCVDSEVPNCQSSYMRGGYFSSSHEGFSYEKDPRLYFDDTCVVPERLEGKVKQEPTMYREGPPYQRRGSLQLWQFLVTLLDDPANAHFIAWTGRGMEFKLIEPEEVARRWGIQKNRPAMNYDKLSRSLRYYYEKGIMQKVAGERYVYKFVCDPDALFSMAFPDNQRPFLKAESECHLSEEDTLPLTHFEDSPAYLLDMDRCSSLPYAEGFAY
Sequence of ELF4 (Q99607 whole entry): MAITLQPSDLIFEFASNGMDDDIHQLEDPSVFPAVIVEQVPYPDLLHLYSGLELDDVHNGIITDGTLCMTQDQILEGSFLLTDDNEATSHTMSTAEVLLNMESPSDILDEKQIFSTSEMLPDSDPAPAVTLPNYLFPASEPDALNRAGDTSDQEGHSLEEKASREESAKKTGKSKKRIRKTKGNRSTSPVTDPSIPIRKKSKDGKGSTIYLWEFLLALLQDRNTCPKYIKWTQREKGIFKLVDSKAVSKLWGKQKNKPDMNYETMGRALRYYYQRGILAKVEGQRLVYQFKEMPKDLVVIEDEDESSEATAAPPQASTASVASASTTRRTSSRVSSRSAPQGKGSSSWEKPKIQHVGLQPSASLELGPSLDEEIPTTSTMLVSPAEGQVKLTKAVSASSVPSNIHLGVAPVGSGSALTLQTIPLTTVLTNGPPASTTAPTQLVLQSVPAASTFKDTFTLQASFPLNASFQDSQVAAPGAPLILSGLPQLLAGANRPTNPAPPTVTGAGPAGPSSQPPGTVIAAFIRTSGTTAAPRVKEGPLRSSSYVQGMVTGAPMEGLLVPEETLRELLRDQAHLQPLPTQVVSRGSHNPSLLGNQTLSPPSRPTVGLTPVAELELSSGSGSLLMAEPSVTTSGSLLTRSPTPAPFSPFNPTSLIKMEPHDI
Sequence of HSF1 (Q00613 whole entry): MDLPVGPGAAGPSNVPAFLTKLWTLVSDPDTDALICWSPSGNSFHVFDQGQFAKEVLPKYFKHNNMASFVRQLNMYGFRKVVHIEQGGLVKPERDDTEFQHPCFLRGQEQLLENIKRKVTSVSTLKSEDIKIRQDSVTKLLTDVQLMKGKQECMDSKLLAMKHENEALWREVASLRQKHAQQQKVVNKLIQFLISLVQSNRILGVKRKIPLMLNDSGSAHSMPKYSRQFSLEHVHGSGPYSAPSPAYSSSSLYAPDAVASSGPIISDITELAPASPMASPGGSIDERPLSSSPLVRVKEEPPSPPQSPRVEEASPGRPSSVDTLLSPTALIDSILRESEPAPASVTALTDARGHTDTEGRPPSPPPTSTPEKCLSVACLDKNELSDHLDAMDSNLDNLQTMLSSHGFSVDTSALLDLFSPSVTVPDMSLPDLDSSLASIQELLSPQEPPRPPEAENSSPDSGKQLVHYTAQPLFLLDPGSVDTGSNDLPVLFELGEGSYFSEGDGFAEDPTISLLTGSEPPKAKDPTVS
Sequence of ETV1 (P50549 whole entry): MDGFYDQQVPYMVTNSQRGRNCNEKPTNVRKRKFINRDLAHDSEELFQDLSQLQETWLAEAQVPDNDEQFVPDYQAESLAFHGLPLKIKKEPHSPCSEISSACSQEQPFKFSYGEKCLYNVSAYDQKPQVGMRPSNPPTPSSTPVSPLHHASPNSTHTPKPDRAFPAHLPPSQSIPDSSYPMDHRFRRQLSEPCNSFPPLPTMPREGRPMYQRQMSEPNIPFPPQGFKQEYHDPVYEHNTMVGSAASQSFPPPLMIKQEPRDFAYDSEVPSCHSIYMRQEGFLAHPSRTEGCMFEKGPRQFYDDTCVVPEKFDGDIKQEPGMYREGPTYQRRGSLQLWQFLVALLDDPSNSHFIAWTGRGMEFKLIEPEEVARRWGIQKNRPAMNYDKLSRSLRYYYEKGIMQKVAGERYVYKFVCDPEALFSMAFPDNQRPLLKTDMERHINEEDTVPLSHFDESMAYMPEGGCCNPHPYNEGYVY
Sequence of CRX (O43186 whole entry): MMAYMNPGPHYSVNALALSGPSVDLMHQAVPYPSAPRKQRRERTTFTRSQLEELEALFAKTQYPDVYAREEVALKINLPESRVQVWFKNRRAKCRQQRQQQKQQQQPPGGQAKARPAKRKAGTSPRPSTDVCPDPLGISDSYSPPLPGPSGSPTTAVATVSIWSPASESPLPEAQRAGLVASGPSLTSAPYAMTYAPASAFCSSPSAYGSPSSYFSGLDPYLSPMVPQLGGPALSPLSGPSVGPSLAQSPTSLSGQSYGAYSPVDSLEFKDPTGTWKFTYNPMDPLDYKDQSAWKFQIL

In the case of TCTCGA, the binding signal with FEV was 1.23 fold enrichment (6-mer frequency, TF over GST control); in the assay with ETV5 it was 1.4 fold enrichment (6-mer frequency, TF over GST control); with HSF1 it was 5.05 fold enrichment (6-mer frequency, TF over GST control); in the assay with SPIC, 1.35 fold enrichment (6-mer frequency, TF over GST control); in the assay with ELF4 it was 1.51 fold enrichment (6-mer frequency, TF over GST control); in the assay with ELK4 it was 1.46 fold enrichment (6-mer frequency, TF over GST control). The binding signal was 1.27 fold enrichment (6-mer frequency, TF over GST control) with ETV2; 1.35 fold enrichment (6-mer frequency, TF over GST control) in the assay with ELF3; 2.28 fold enrichment (6-mer frequency, TF over GST control) with CRX; 1.47 fold enrichment (6-mer frequency, TF over GST control) with ETV1; 1.35 fold enrichment (6-mer frequency, TF over GST control) in the assay with ERF; 1.35 fold enrichment (6-mer frequency, TF over GST control) with ETV3L. In addition, the binding signal with ETS2 was 1.44 fold enrichment (6-mer frequency, TF over GST control); with SPDEF, 1.2 fold enrichment (6-mer frequency, TF over GST control); in the assay with ETV7, 1.47 fold enrichment (6-mer frequency, TF over GST control); in the assay with ELF5, 1.27 fold enrichment (6-mer frequency, TF over GST control); with ETV3, 1.4 fold enrichment (6-mer frequency, TF over GST control); with ETV6, 1.47 fold enrichment (6-mer frequency, TF over GST control).
